BAZ2B inh: blocks human BAZ2B; Q9UIF8; AlphaScreen BAZ2B-H3K14Ac peptide displacement; Potency, µM (highest dose often 114 µM), for the others: at the highest dose activity change, negative = inhibition, most hits filed as inhibitors; 360,000 compounds, 4.4% hits; note: potency is the fitted concentration of half-maximal effect; % is set by controls: 0 for no effect and ±100 for the full control effect; nearly all actives have a fitted effect of over 60% in size
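Inhibition is scored as reduced AlphaScreen emission. The BAZ2B/b-H3(5-23)K14Ac complex (50 nM each) in PBS pH 7.4, 0.01% Tween-20 meets compound (up to 110 uM) for 30 min at RT before bead addition.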
CtBP-E1A inh: CtBP/E1A binding inhibition. AlphaScreen GST-E1A/His-CtBP binding, 1536-well; stronger effect = lower value. activity change, % (concentration not given with the values). 340,000 compounds, 0.49% hits. AID 651724; in the data active = activity change below about -65%; inconclusive = mostly about -30% to -63%; note: % is set by controls: 0 for no effect and ±100 for the full control effect
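GST-E1A and His-tagged CtBP (125 nM each as 5X stock) were preincubated with pin-transferred compound for 2 h at 37 °C in the dark, then glutathione donor and nickel acceptor beads were added for 1 h before AlphaScreen reading.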
JMJD2A Tudor inh: inhibitors of human JMJD2A Tudor domain | Potency, µM (doses to about 114 µM), for the others: at the highest dose activity change, negative = inhibition, most hits filed as inhibitors | AlphaScreen JMJD2A-Tudor / H3K4me3 peptide binding | 390,000 compounds, 4.4% hits | O75164; note: potency is the fitted concentration of half-maximal effect; % is set by controls: 0 for no effect and ±100 for the full control effect; nearly all actives have a fitted effect of over 50% in size
TDP1 block: inhibitors of human tyrosyl-DNA phosphodiesterase TDP1. 350,000 compounds, 0.28% hits. recombinant TDP1, AlphaScreen DNA substrate cleavage. AID 485290. Q9NUW8. Potency, µM (doses to about 130 µM), inactives show at the top dose activity change, negative = inhibition, actives largely listed as inhibitors; note: potency is the fitted concentration of half-maximal effect; % is set by controls: 0 for no effect and ±100 for the full control effect; nearly all actives have a fitted effect of over 40% in size
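Steps: enzyme plus compound, 15 min RT; add biotin/phosphotyrosine-FITC oligonucleotide (15 nM final), react 5 min; add donor/acceptor beads (10 ug/ml final), 10 min; read AlphaScreen. Tdp1 at 1 nM final.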
Six1-Eya2 inh: inhibitors of human Six1/Eya2 interaction; activity change, % (no concentration beside the values); AlphaScreen GST-Six1/His-Eya2 binding, biochemical; stronger effect = lower value; Q15475+O00167; 360,000 compounds, 0.56% hits; in the data active = activity change below about -65%; inconclusive = mostly about -30% to -63%; note: % is set by controls: 0 for no effect and ±100 for the full control effect
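Compounds are tested against tagged Six1 and Eya2 proteins bridged by glutathione donor and nickel acceptor beads; after a one-hour incubation at 37 °C without light, AlphaScreen emission is recorded.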
HP1b chromo inh: blocks HP1-beta chromodomain binding to methylated histone tails | Potency, µM (top dose mostly 114 µM), for the others: at the top dose activity change, negative = inhibition, usual class: inhibitors | 390,000 compounds, 0.56% hits | AlphaScreen HP1-beta / biotin-H3K9me3 peptide binding; note: potency is the fitted concentration of half-maximal effect; nearly all actives have a fitted effect of over 70% in size
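AlphaScreen: HP1-beta (50 nM) preformed 30 min with biotin-H3(1-18)K9me3 peptide (50 nM) in PBS pH 7.4, 0.01% Tween-20. Compound added for 30 min at RT, then streptavidin donor/nickel chelate acceptor beads (10 ug/mL) for 30 min.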
* hit, by the source's call; ? = inconclusive; . = no result shown; [ ] = another dose, or the depositor's remark. Compounds with a hit are over-represented: about 5.3% of the library has one in this group of screens. Unless noted, calls come from the whole dose curve; as a rule, active = well fitted inhibition curve with a large enough effect; inconclusive = small, poorly fitted or top-dose-only effect; inactive = no such curve, though single readings can be large or run the other way.

SMILES	BAZ2B inh	CtBP-E1A inh	JMJD2A Tudor inh	TDP1 block	Six1-Eya2 inh	HP1b chromo inh
CCC(=O)N1CCc2cc(S(=O)(=O)CCC(=O)Nc3cc(Cl)ccc3OC)ccc21	.	.	14µM*	9%	.	8%
COc1ccc(Nc2nc(-c3cccs3)nc3ccccc23)cc1S(=O)(=O)N1CCOCC1	.	-67*	-15%[11.4 µM]	.	?	34%
Cc1ccc(NC(=O)N2CCN(c3nnc(C)c4c(C)n(-c5ccc(Cl)cc5)nc34)CC2)c(C)c1	-4%	.	-11%	1%	.	6%
Cn1cnc2cc(NCc3cccs3)ccc21	-30%	10	-34%	3%	-2	1%
COc1ccc2ccccc2c1CNC(C)c1ccccc1 (stereo unspecified)	?	.	79µM*	.	10	-5%
CN(C)/C=C/C=C1C(=O)CCCC1=O	56µM*	1	?	22µM*	-2	?
Cn1c(=O)oc2cc(S(=O)(=O)CCC(=O)NCc3ccc(Cl)cc3)ccc21	10%[57.1 µM]	.	5%	-1%	.	28%
COc1ccc(N2CCN(CCCNC(=O)c3cc(Nc4ccccc4OC)nc4ccccc34)CC2)cc1	10µM*	.	35µM*	9%	.	?
O=C(Nc1ccc(N2CCN(C(=O)c3ccccc3F)CC2)cc1)c1ncn[nH]1	.	?	-33%	-1%	-72*	-2%
Cc1ccc(CNc2ncnc3c2nnn3C)cc1	-2%	.	-15%	3%	.	1%
CCOC(=O)c1c(CSc2cccs2)n(C)c2cc(Br)c(O)c(CN(C)C)c12	40µM*	-7	63µM*	8%	-26	?
O=c1cc(-c2ccccc2Cl)oc2c(NS(=O)(=O)c3cc(Cl)cc(Cl)c3O)ccc(O)c12	50µM*	-1	56µM*	19%	-10	-32%
CCCCCc1cc(=O)oc2c(C(CCN3CCCC(C)C3)c3cc(OC)c(OC)c(OC)c3)c(OC)cc(OC)c12 (stereo unspecified)	-30%	-23	?	.	-7	6%
Cc1cccc(OCC(=O)Nc2ccccc2OCc2cc(=O)n3cc(C)ccc3n2)c1	2%	.	6%	11%	.	33%[57 µM]
COc1cccc(/C=N/NC(=O)c2c(-c3ccccc3)noc2C)c1O	45µM*	-91*	?	5%	-90*	19%
Cc1ccc(-n2nc(C)c3c2OC(N)=C(C#N)C3c2ccco2)cc1 (stereo unspecified)	18µM*	-23	56µM*	9%	-1	45µM*
CCOC(=O)c1nnn(C(CC)C(=O)Nc2c(C)cccc2C)c1C(=O)OCC (stereo unspecified)	-7%	.	-2%	0%[12.3 µM]	.	27%
CCCS(=O)(=O)N1CCN(Cc2ccncc2)CC1	35µM*	10	20µM*	-2%	3	?
O=C(NCCN1CCOCC1)C1CCN(Cc2ccccc2O)CC1	45µM*	7	1.4µM*	.	3	?
CCOC(=O)c1ccc(S(=O)(=O)NCC(c2ccc(N(C)C)cc2)c2c[nH]c3ccccc23)cc1 (stereo unspecified)	10µM*	2	11µM*	6%	?	32µM*
Cc1ccc(Cn2cnc3c(oc4ccccc43)c2=O)cc1	-9%	.	-18%	3%	.	20%
COc1ccc(OC)c(NC(=O)CSc2nccn2-c2cc(C)cc(C)c2)c1	13µM*	.	10µM*	11%	.	?
CC(C)(C)c1nnc(NC(=O)c2ccc3c(c2)OCO3)s1	-30%	23	89µM*	5%	9	?
Clc1ccc(OCCCCCN2CCCC2)c(Br)c1	79µM*	8	2µM*	-5%	1	?
Cc1cc(N2CCOCC2)ccc1/C=C1/SC(=O)NC1=O	-26%	-18	-12%	-1%	8	-1%
SMILES	BAZ2B inh	CtBP-E1A inh	JMJD2A Tudor inh	TDP1 block	Six1-Eya2 inh	HP1b chromo inh
CCOc1ccc(N=c2scc(-c3ccccc3)n2CCO)cc1	8.9µM*	?	?	12%	?	?
CC(/C=C1\SC(=S)N(NS(=O)(=O)c2ccc(C)cc2)C1=O)=C\c1ccccc1	35µM*	-2	56µM*	.	-4	-24%
Cc1cccc(C(=O)N=c2c(C#N)cc3c(=O)n4cccc(C)c4nc3n2Cc2ccco2)c1	1%	0	?	16µM*	?	12%
COc1ccc(-c2nnc3n2N=C(c2c(OC)cccc2OC)CS3)cc1	.	.	-9%	7%	.	.
CCOC(=O)c1c(C)[nH]c(C)c1S(=O)(=O)N1CCN(c2cccc(C(F)(F)F)c2)CC1	-21%[57.1 µM]	.	?	6%	.	-20%
COc1ccc(S(=O)(=O)Nc2ccc(Nc3ccccc3)cc2)cc1	.	.	?	.	3	-11%
COc1ccccc1N1CCN(S(=O)(=O)c2c(C)sc3ncn(CC(=O)Nc4ccccc4F)c(=O)c23)CC1	0%	.	0%	6%	.	23%
C/C(=N/NC(=O)c1ccc(Br)o1)c1cccc(NC(=O)c2ccc(C)o2)c1	-36%	-2	50µM*	8%	-8	-10%
CC1CCN(C(=O)CN2CC(C)Sc3ccccc32)CC1 (stereo unspecified)	-13%	.	-11%	4%	.	21%
COc1ccc2c(c1)C(=O)[C@H](OC(=O)NS(=O)(=O)c1ccc(F)cc1)[C@@H](c1ccc(OC)c(Br)c1)O2	.	.	.	2%	.	.
CC(=O)ON=C1C=CC(=C(C#N)c2ccccc2)C=C1	.	0	.	.	-11	.
Cc1ccc(C2=CSC3=NNC4(CCCCC4)NN23)cc1	?	.	45µM*	7%	9	-28%
O=C(NCCCNC(=O)c1cnccn1)c1ccc(Cl)cc1	1%	-9	-10%	-7%	1	1%
O=C(CN1C(=O)CCC1=O)Nc1nc(-c2ccccn2)cs1	5.6µM*	?	25µM*	4%	-88*	27%
COc1cccc(/C=C/C(=O)OCC(=O)c2c[nH]c3ccccc23)c1	-17%	-78*	-8%	2%	-16	33%
COCCCNC(=O)CSC1=Nc2ccccc2C2=NC(CCC(=O)NCc3ccccc3OC)C(=O)N12 (stereo unspecified)	-6%	.	-13%	4%	.	-17%
Nc1c(Cl)cc(Cl)cc1Cl	.	.	.	3%	.	.
O=C(O)CCC(=O)C(=O)O (tested in a mixture with another compound)	.	.	.	15%[56.1 µM]	.	.

Bioassay records (PubChem BioAssay)
